SMILES strings stand for the structures. Inconclusive results are not listed. Active and inactive are the calls of the source. The calls were made as follows, unless noted: active = hit-call score of the fitted dose curve at least 0.9, where 1 is the maximum; inconclusive = response in the unintended direction; inactive = score below 0.9.

Sequence of human Thyroid Receptor alpha (THRa1), THRA (gene 7067) (P10827 whole entry, looked up): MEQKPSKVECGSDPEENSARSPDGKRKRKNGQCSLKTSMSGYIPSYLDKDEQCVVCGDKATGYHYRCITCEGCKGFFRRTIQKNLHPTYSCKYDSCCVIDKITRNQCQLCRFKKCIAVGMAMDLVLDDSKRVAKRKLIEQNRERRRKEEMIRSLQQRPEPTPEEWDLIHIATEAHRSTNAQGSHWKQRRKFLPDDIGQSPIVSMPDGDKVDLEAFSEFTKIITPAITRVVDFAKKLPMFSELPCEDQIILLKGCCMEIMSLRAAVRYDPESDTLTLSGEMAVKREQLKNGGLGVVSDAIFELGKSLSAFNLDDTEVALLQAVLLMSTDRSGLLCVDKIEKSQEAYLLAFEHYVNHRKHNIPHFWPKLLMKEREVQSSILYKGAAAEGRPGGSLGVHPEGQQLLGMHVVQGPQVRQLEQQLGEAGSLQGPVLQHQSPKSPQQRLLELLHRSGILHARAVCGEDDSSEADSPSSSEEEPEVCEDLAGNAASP
Sequence of E-selectin (Homo sapiens) (P16581 whole entry, looked up): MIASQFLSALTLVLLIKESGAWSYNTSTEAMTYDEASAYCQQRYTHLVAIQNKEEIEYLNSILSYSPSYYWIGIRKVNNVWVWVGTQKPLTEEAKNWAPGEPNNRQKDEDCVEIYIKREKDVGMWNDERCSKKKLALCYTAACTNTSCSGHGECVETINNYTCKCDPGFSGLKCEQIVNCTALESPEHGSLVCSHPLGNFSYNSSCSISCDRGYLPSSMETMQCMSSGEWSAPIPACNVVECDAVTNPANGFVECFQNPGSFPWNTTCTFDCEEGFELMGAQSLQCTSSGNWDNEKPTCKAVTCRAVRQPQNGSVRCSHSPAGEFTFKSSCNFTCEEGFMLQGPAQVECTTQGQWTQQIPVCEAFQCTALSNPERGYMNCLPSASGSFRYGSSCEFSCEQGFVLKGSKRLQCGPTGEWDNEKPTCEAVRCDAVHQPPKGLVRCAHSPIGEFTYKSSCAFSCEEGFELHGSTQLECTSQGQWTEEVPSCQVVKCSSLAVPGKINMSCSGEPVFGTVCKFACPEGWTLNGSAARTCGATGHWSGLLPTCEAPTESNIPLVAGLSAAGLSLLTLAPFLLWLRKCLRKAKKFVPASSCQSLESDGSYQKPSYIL

In the first assay the target is human Retinoid X Receptor beta (RXRb), RXRB (gene 6257) (UniProt P28702). Nature of the assay: ATG_RXRb_TRANS: Attagene TRANS-FACTORIAL HepG2 Assay for human Retinoid X Receptor beta (RXRb) (AID 2283013).
Sequence of human Retinoid X Receptor beta (RXRb), RXRB (gene 6257) (P28702 whole entry, looked up): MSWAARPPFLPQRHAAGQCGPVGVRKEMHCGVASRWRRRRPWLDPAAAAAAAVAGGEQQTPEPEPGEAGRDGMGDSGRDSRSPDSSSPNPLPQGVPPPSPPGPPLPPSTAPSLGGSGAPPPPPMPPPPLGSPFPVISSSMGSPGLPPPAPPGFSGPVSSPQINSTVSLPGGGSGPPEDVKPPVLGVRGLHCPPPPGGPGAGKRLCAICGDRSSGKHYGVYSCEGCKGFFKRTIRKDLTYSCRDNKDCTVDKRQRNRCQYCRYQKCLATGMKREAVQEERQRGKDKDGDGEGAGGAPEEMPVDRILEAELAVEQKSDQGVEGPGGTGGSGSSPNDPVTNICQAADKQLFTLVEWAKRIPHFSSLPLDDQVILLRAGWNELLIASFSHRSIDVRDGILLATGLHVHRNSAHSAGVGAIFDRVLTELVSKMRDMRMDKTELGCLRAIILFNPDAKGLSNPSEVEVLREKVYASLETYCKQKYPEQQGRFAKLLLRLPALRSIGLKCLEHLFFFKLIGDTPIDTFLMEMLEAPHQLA
Conditions: not given
The essentials: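 Chimeric receptor-Gal4 activity was assessed in transiently transfected human HepG2 cells after 24 h exposure. Transcripts from GAL4-UAS reporters were quantified by fluorescent RT-PCR and capillary electrophoresis, with DMSO as negative control and baseline.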
On to `Nc1ccc(N=Nc2ccccc2)c(N)n1`, for which the outcome was inactive.
Same read-out and setting: to `N#CCc1ccc(Cl)cc1Cl` belongs “inactive”.
The same measure, in the same setting: the entry for `CCc1c(C(=O)O)c(=O)cnn1-c1ccc(Cl)cc1` is “inactive”.

The next assay concerns the target human Thyroid Receptor alpha (THRa1), THRA (gene 7067) (UniProt P10827). Nature of the assay: ATG_THRa1_TRANS: Attagene TRANS-FACTORIAL HepG2 Assay for human Thyroid Receptor alpha (THRa1) (AID 2283014).
Conditions: not given
Summed up: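 Measured here is mRNA from a GAL4-UAS reporter in transfected HepG2 cells carrying a Gal4-fused receptor, 24 h post-dose. DMSO served as negative control and baseline.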
As for `COC(=O)c1ccc2cc(C(=O)OC)ccc2c1`, the call was inactive.
For the compound `Cc1oncc1C(=O)Nc1ccc(C(F)(F)F)cc1`, the call was inactive.
Still for that read-out and setting: the entry for `CC1=NN(c2cc(S(=O)(=O)O)ccc2Cl)C(=O)C1N=Nc1ccccc1` (configuration not stated) is “inactive”; for `S=C(NC1CCCCC1)NC1CCCCC1` it is “inactive”; for `CC(C)=CCC[C@H](C)CCO` it is “inactive”.
Still for that read-out and setting: to `NC(=O)NNC(N)=O` belongs “inactive”.
Same read-out and setting: to `CC(C)c1ccc(C=O)cc1` belongs “inactive”.
With `O=c1cc[nH]c(=S)[nH]1`, the outcome was inactive.
Still for that read-out and setting: to `CCN(CC)c1ccc(C(=O)c2ccccc2C(=O)O)c(O)c1` belongs “inactive”.
The same measure, in the same setting: the entry for `N[C@H]1C(O)O[C@H](CO)[C@H](O)[C@@H]1O` (some centres not stated) is “inactive”; for `Cn1c([N+](=O)[O-])cnc1COC(N)=O` it is “inactive”; for `CCC(Cc1ccccc1)(C(=O)c1ccc(N2CCOCC2)cc1)N(C)C` (configuration not stated) it is “inactive”.
Same read-out and setting: the entry for `COc1ccc(NC(C)=O)cc1N` is “inactive”; for `N=c1ccn2c(n1)O[C@H]1[C@H](O)[C@@H](CO)O[C@H]12` it is “inactive”; for `NC(=O)OCC(COC(N)=O)c1ccccc1` it is “inactive”.
On to `Nc1ncn([C@@H]2O[C@H](CO)[C@@H](O)[C@H]2O)c(=O)n1`, for which the call was inactive.
Take `Nc1nc2ccccc2[nH]1`: the outcome was inactive.
Turning to `CC(=O)OCCC1CCCCC1`, the compound was called inactive.
The same measure, in the same setting: the entry for `CO[Si](CCC1CCC2OC2C1)(OC)OC` (configuration not stated) is “inactive”; for `[Cl][In]([Cl])[Cl]` it is “inactive”; for `Cc1ccccc1C` it is “inactive”.
Still for that read-out and setting: to `C/C=C\C/C=C/CCCCCCCCOC(C)=O` belongs “inactive”.
Same read-out and setting: the entry for `CCCCCCCC[N+](C)(CCCCCCCC)CCCCCCCC` is “inactive”.
In the case of `O=CC1CC1`, the result was inactive.
The same measure, in the same setting: to `C=CC(=O)OCCC(=O)O` belongs “inactive”.
Same read-out and setting: to `CCN(CCC#N)c1ccc(N=Nc2c(Cl)cc([N+](=O)[O-])cc2Cl)cc1` belongs “inactive”.
In the case of `CCOC(=O)NNc1nncc2ccccc12`, the compound was classed as inactive.
The same measure, in the same setting: to `c1ccc(-c2ccccn2)nc1` belongs “inactive”; to `CCCCCCOC(=O)C(C)CC` (configuration not stated), “inactive”.
The same measure, in the same setting: the entry for `O=c1[nH]c(=O)c2[nH]c(=O)[nH]c2[nH]1` is “inactive”; for `C=COCCCC` it is “inactive”.
On the same count and under the same terms, the entry for `O=C(O)Cc1c(Cl)ccc(Cl)c1Cl` is “inactive”; for `COC(=O)C1=C(C)NC(C)=C(C(=O)OCC(C)C)C1c1ccccc1[N+](=O)[O-]` (configuration not stated) it is “inactive”.

Read-out in another assay: E-selectin (Homo sapiens) (UniProt P16581)
The assay is described as follows: BSK_3C_Eselectin: BioMAP Diversity Plus: 3C Assay for Eselectin Biomarker Activity (AID 2283015; active = hit-call score of the fitted dose curve at least 0.9, where 1 is the maximum; inactive = score below 0.9;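 as to outcome: cell surface E-selectin protein quantified by ELISA 24 h after dosing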). The conditions noted are these: primary human endothelial cells (HUVEC); actives raise or lower the signal. The essentials:
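Endpoint derived by bidirectional fitting against DMSO vehicle; signal is ELISA-detected E-selectin from primary HUVEC at 24 h post-dosing, with parallel SRB staining (0.1% SRB, 560 nm) flagging cytotoxicity.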
`S=C(NC1CCCCC1)NC1CCCCC1`: the outcome was inactive.
Turning to `C/C=C\C/C=C/CCCCCCCCOC(C)=O`, the AC50 – broadly, the concentration at which the activity in the assay is half-maximal – is 19.6 µM (active).
Take `c1ccc(-c2ccccn2)nc1`: the result was inactive.

Read-out in another assay: Interleukin-1 alpha (IL1a), IL1A (gene 3552)
Nature of the assay: BSK_BE3C_IL1a: BioMAP Diversity Plus: BE3C Assay for Interleukin-1 alpha (IL1a) Biomarker Activity (AID 2283016; active = hit-call score of the fitted dose curve at least 0.9, where 1 is the maximum; inactive = score below 0.9). The conditions noted are these: primary human bronchial epithelial cells; actives raise or lower the signal. The essentials: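 Signal from IL-1a ELISA, taken 24 h after chemical dosing of human bronchial epithelial cells, is compared with DMSO as baseline using bidirectional curve fitting.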
`S=C(NC1CCCCC1)NC1CCCCC1`: the outcome was inactive.
For `C/C=C\C/C=C/CCCCCCCCOC(C)=O`, the AC50 is 12.1 µM (active).
`c1ccc(-c2ccccn2)nc1`: the result was inactive.

Source of the values: PubChem BioAssay (EPA / NIEHS).
